Compounds with a hit are over-represented: about 4.1% of the library has one in this group of screens.
TROY NFkB inh = inhibitors of TROY-dependent NF-kB signaling. 360,000 compounds, 0.98% hits. Q293 LMP1-TROYcd NF-kB luciferase reporter, 4 h. AID 1347056. inhibition, % at 10 µM;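 active = compounds whose plate-normalised and pattern-corrected inhibition of the luciferase reporter signal at the single screening dose is 50% or more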
TWEAK Fn14 block = blocks TWEAK-Fn14 interaction in a reporter cell assay | TWEAK-stimulated Fn14 reporter cells, luciferase luminescence, 8 h | inhibition, % at 10 µM | 360,000 compounds, 2% hits | AID 1159606; in the data active = inhibition above about 50%
Shn3 inh set2 = Schnurri-3 reporter inhibition in Clone20 osteoblasts; Clone20 osteoblast Shn3 3'UTR firefly luciferase, 24 h; 360,000 compounds, 0.52% hits; inhibition, % at 12.5 µM;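 active = mean inhibition of at least 75% with every replicate also reaching 75%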;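 also: 0% = median of neutral control wells and 100% = pilot-screen positive control compound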
LMP1 NFkB inh = Epstein-Barr LMP1 NF-kappaB reporter inhibition. LMP1-induced NF-kappaB luciferase reporter cells, luminescence. inhibition, % at 12.5 µM. 350,000 compounds, 0.69% hits; in the data active = inhibition above about 41%;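 also: 0% = neutral control wells and 100% = reference inhibitor control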
TRPM1 prom inh = MITF TRPM1 promoter inhibition in SK-MEL-5 cells; SK-MEL-5 TRPM1 promoter luciferase, 24 h; inhibition, % at 12.5 µM; 330,000 compounds, 0.83% hits;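 active = mean inhibition across replicates of 60% or more, whatever share of single replicates reaches that level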
Peg3 promoter = Peg3 promoter activity inhibition; inhibition, % at 20 µM; HeLa PEG-Prom luciferase reporter, luminescence, overnight; AID 588405; 360,000 compounds, 1.7% hits;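 active = inhibition of at least 50% at 20 µM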
* = called active by the depositor; nt = not tested or not shown.

SMILES	TROY NFkB inh	TWEAK Fn14 block	Shn3 inh set2	LMP1 NFkB inh	TRPM1 prom inh	Peg3 promoter
O=C(CCN1C(=O)S/C(=C\C=C\c2ccccc2)C1=O)Nc1ccc(O)cc1	-6	58*	-28	-42	-31	6
O=C(/C=C/Nc1ccc(F)cc1)c1cccs1	18	13	-40	-35	-6	-167
COC1(OC)N=C(NC(=O)Nc2ccccc2)C2(C#N)C(c3ccccc3)C12C#N (centres undefined)	-2	-4	-8	-4	-9	-8
CC(C)(C)OC(=O)[C@H](Cc1ccccc1)NC(=O)c1nc[nH]c1C(=O)N[C@@H](CCCCN)C(=O)OC(C)(C)C	6	11	0	6	18	103*
CCOC(=O)N1CCN(c2ccc(S(=O)(=O)N3CCOCC3)cn2)CC1	6	8	0	-4	-9	-11
CN(C)CCNC(=O)c1cccc(-c2cnc3c(NC=O)cc(-c4cccs4)cn23)c1	1	-10	-11	nt	nt	53*
C#CC(=O)N(c1ccc(OC)c(OC)c1)C(C(=O)NC1CCCC1)c1cccs1 (centres undefined)	11	61*	87*	10	96*	103*
COc1ccc(C(=O)COC(=O)CCS(=O)(=O)c2ccc(C)cc2)c(OC)c1	-9	7	3	-2	0	10
CC[n+]1ccccc1/C=C/c1ccc(N(C)C)cc1	26	38	80	9	42	5
CCOC(=O)c1nc(NCc2ccccc2C)c2ccccc2n1	-10	16	6	2	-12	8
Clc1nccc(N2CCN(c3ccccc3Cl)CC2)n1	5	-3	-8	nt	nt	-6
COc1cccc(-c2noc(-c3ccc4c(c3)OCO4)n2)c1	9	53*	-41	-2	-32	-210
O=C(/C=C/c1ccc(Br)cc1)c1ccc(NC2=NCCCS2)cc1	-14	59*	71	23	55	108*
COCc1cccc(-c2csc(C(O)c3ccc(OC)cc3)n2)c1 (centres undefined)	-4	-6	7	nt	nt	-5
CCC(=O)N1N=C(c2cccs2)CC1c1ccc(C)cc1 (centres undefined)	-13	-1	-91	4	-6	-7
O=S(=O)(c1cnc(Cl)c(Cl)c1)N1CCCc2ccccc21	-7	25	-35	-4	-5	52*
O=[N+]([O-])c1cccnc1Sc1n[nH]c(-c2ccc(Cl)cc2)n1	-55	-32	-32	-14	-18	-144
Cc1ccccc1NC(=O)CSc1nc(N2CCCCC2)nc(N2CCCCC2)n1	12	3	72	-2	-1	2
O=C(Cc1ccccc1)Oc1coc(CSc2ncccn2)cc1=O	-5	-17	4	-6	6	-1
CC(/C=C1\SC(=S)N(CCCC(=O)Nc2ccc(C(=O)O)cc2)C1=O)=C\c1ccccc1	-3	50*	-24	-2	-5	-70
O=C1Nc2ccccc2C1=Nc1ccccc1-c1ccccc1	7	16	13	78*	-2	5
NC(Cc1ccc(C(F)(F)F)cc1)c1csc(Nc2ccc(C(=O)c3ccccc3)cc2)n1 (centres undefined)	26	9	37	nt	nt	97*
O=C(N[C@H]1C/C=C\C[C@@H](CC(=O)N(CCO)Cc2ccccc2)C(=O)NC[C@H](c2ccccc2)OC1=O)OCC1c2ccccc2-c2ccccc21	21	51*	-6	-2	nt	75*
NS(=O)(=O)c1ccc(-c2ccc(/C=N/Nc3ccc(C(=O)O)cc3)o2)cc1	16	50*	15	-2	-13	8

Source: PubChem BioAssay
